Test results reported in PubChem BioAssay (EPA / NIEHS).
Activity calls are given as the source filed them. The calls were made as follows: active = hit-call score of the fitted dose curve at least 0.9, where 1 is the maximum; inactive = score below 0.9.

Assays:
Conditions in all cases: mRNA level, 48 h; actives raise or lower the signal
[1] = read-out: Peroxisomal acyl-coenzyme A oxidase 1 (ACOX1) gene, ACOX1 (gene 51); test: LTEA_HepaRG_ACOX1: Life Technologies and Expression Analysis (LTEA) Assay for Peroxisomal acyl-coenzyme A oxidase 1 (ACOX1) gene using HepaRG (AID 2283467)
How it was run: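 Measured by qRT-PCR against three housekeeping genes: ACOX1 transcript change in human HepaRG cells after 48 h dosing. Concentrations ran up to 100 uM in half-log steps. Curves were fitted bidirectionally relative to 0.5% DMSO.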

[2] = read-out: Alkaline Phosphatase, Placental (ALPP) gene, ALPP (gene 250); test: LTEA_HepaRG_ALPP: Life Technologies and Expression Analysis (LTEA) Assay for Alkaline Phosphatase, Placental (ALPP) gene using HepaRG (AID 2283468)
How it was run: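 HepaRG, 48 h plating then 48 h dosing, serum-free induction medium, 0.5% DMSO. 8 conc, half-log, max 100 uM, duplicates. Endpoint: ALPP transcript by qRT-PCR, housekeeping-normalized; gain or loss fitted vs DMSO.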

[3] = read-out: Bcl-2 (BAD) gene, BAD (gene 572); test: LTEA_HepaRG_BAD: Life Technologies and Expression Analysis (LTEA) Assay for Bcl-2 (BAD) gene using HepaRG (AID 2283469)
How it was run: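 BAD transcript change, measured by qRT-PCR against three housekeeping genes and fitted in both directions relative to 0.5% DMSO, after 48 h chemical treatment of human HepaRG liver cells at concentrations up to 100 uM.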

[4] = read-out: Bcl-2 (BAX) gene, BAX (gene 581); test: LTEA_HepaRG_BAX: Life Technologies and Expression Analysis (LTEA) Assay for Bcl-2 (BAX) gene using HepaRG (AID 2283470)
How it was run: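 Differentiated HepaRG cells exposed 48 h in serum-free induction medium, eight half-log concentrations from 100 uM, in duplicate, 0.5% DMSO vehicle. BAX mRNA by TaqMan qRT-PCR, normalised to ACTB, GAPDH and POLR2A.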

[5] = read-out: adenosine kinase (ADK) gene, ADK (gene 132); test: LTEA_HepaRG_ADK: Life Technologies and Expression Analysis (LTEA) Assay for adenosine kinase (ADK) gene using HepaRG (AID 2283471)
How it was run: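 HepaRG (human liver), 48 h chemical exposure, 8-pt half-log series, top 100 uM, 0.5% DMSO vehicle. Readout: ADK mRNA by qRT-PCR vs housekeeping genes; bidirectional curve fit relative to DMSO baseline.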

[6] = read-out: Alpha-fetoprotein (AFP) gene, AFP (gene 174); test: LTEA_HepaRG_AFP: Life Technologies and Expression Analysis (LTEA) Assay for Alpha-fetoprotein (AFP) gene using HepaRG (AID 2283472)
How it was run: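 Differentiated human HepaRG cells exposed 48 h in serum-free induction medium, 8-point half-log series from 100 uM in 0.5% DMSO, duplicate. AFP mRNA by qRT-PCR, normalized to ACTB, GAPDH, POLR2A; bidirectional fit vs DMSO.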

BCL2L11 (gene 10018) = test: LTEA_HepaRG_BCL2L11: Life Technologies and Expression Analysis (LTEA) Assay for Bcl-2 (BCL2L11) gene using HepaRG (AID 2283473)
How it was run: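 Read-out is BCL2L11 transcript level by qRT-PCR, normalized to three housekeeping genes and fitted bidirectionally against 0.5% DMSO vehicle. HepaRG cells received chemicals for 48 h in serum-free induction medium, 100 uM down in half-log dilutions.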

[7] = read-out: Apolipoprotein A-V (APOA5) gene, APOA5 (gene 116519); test: LTEA_HepaRG_APOA5: Life Technologies and Expression Analysis (LTEA) Assay for Apolipoprotein A-V (APOA5) gene using HepaRG (AID 2283474)
How it was run: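 Readout is APOA5 transcript level by qRT-PCR on Fluidigm dynamic arrays, normalized to three housekeeping genes. HepaRG cultures received chemicals for 48 h at up to 100 uM (half-log steps, 0.5% DMSO), with gain or loss scored relative to DMSO.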

[8] = read-out: Apoptosis regulator Bcl-2 (Homo sapiens) (UniProt P10415); test: LTEA_HepaRG_BCL2: Life Technologies and Expression Analysis (LTEA) Assay for Bcl-2 gene using HepaRG (AID 2283475)
How it was run: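 Differentiated human HepaRG cells in serum-free induction medium exposed 48 h, in duplicate, to 8-point half-log series from 100 uM in 0.5% DMSO. BCL2 mRNA by qRT-PCR (TaqMan/Fluidigm), normalized to ACTB, GAPDH, POLR2A; bidirectional fit against DMSO.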

[9] = read-out: Bcl-2 (BID) gene, BID (gene 637); test: LTEA_HepaRG_BID: Life Technologies and Expression Analysis (LTEA) Assay for Bcl-2 (BID) gene using HepaRG (AID 2283476)
How it was run: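 Gene expression by qRT-PCR in HepaRG cells after 48 h exposure, duplicate wells, eight half-log concentrations topping at 100 uM in 0.5% DMSO. Normalized to ACTB, GAPDH, POLR2A; bidirectional fitting relative to DMSO.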

Caspase-3 (Homo sapiens) = Caspase-3 (Homo sapiens) (UniProt P42574); test: LTEA_HepaRG_CASP3: Life Technologies and Expression Analysis (LTEA) Assay for cysteine-aspartic acid protease (CASP3) using HepaRG (AID 2283477)
How it was run: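 Read-out is CASP3 mRNA level by TaqMan qRT-PCR in human HepaRG cells after 48 h chemical exposure. Eight half-log concentrations topping at 100 uM were tested in 0.5% DMSO; gain or loss was fitted relative to DMSO.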

[10] = read-out: Cytochrome P450 (CYP24A1), CYP24A1 (gene 1591); test: LTEA_HepaRG_CYP24A1: Life Technologies and Expression Analysis (LTEA) Assay for Cytochrome P450 (CYP24A1) using HepaRG (AID 2283478)
How it was run: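 HepaRG, 48 h chemical exposure, 8-pt half-log CRC from 100 uM, 0.5% DMSO vehicle, duplicates. Endpoint: CYP24A1 mRNA by Fluidigm TaqMan qRT-PCR, normalized ACTB/GAPDH/POLR2A; gain/loss fit vs DMSO.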

[11] = read-out: Cytochrome P450 (CYP1A2), CYP1A2 (gene 1544); test: LTEA_HepaRG_CYP1A2: Life Technologies and Expression Analysis (LTEA) Assay for Cytochrome P450 (CYP1A2) using HepaRG (AID 2283479)
How it was run: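 CYP1A2 transcript induction or loss, quantified by Fluidigm qRT-PCR against three housekeeping genes, was fitted bidirectionally against 0.5% DMSO controls. Human HepaRG cells received eight half-log concentrations from 100 uM over 48 h.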

[12] = read-out: Cytochrome P450 (CYP2B6), CYP2B6 (gene 1555); test: LTEA_HepaRG_CYP2B6: Life Technologies and Expression Analysis (LTEA) Assay for Cytochrome P450 (CYP2B6) using HepaRG (AID 2283481)
How it was run: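 HepaRG cells plated 48 h, switched to serum-free induction medium, then dosed 48 h (8 points, half-log from 100 uM, 0.5% DMSO). RNA isolated; CYP2B6 expression measured by qRT-PCR; gain or loss fitted relative to DMSO.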

[13] = read-out: Cytochrome P450 2C19 (Homo sapiens) (UniProt P33261); test: LTEA_HepaRG_CYP2C19: Life Technologies and Expression Analysis (LTEA) Assay for CYP2C19 using HepaRG (AID 2283482)
How it was run: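 Transcript levels of CYP2C19 were quantified by qRT-PCR after HepaRG cells were treated for 48 hours with test chemicals up to 100 uM (eight half-log concentrations, 0.5% DMSO vehicle). Gain or loss of signal was fitted relative to DMSO.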

CYP2C8 (gene 1558) = test: LTEA_HepaRG_CYP2C8: Life Technologies and Expression Analysis (LTEA) Assay for CYP2C8 using HepaRG (AID 2283483)
How it was run: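 CYP2C8 mRNA induction or loss, by qRT-PCR normalized to ACTB/GAPDH/POLR2A, is read in HepaRG cells after 48 h treatment. Concentrations run from 100 uM down in half-log dilutions, with 0.5% DMSO as vehicle and baseline.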

CYP2C9 (gene 1559) = test: LTEA_HepaRG_CYP2C9: Life Technologies and Expression Analysis (LTEA) Assay for CYP2C9 using HepaRG (AID 2283484)
How it was run: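 Cells plated 48 h, switched to serum-free induction medium, then treated in duplicate for 48 h at eight concentrations (max 100 uM, 0.5% DMSO). RNA then analysed by qRT-PCR for CYP2C9; curves fitted in both directions relative to DMSO.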

CYP2E1 (gene 1571) = test: LTEA_HepaRG_CYP2E1: Life Technologies and Expression Analysis (LTEA) Assay for CYP2E1 using HepaRG (AID 2283485)
How it was run: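 HepaRG cells, plated 48 h, then exposed 48 h in serum-free induction medium to eight half-log concentrations from 100 uM in 0.5% DMSO, duplicate. CYP2E1 mRNA by qRT-PCR, normalized to ACTB/GAPDH/POLR2A; bidirectional fit versus DMSO.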

CYP4A11 (gene 1579) = test: LTEA_HepaRG_CYP4A11: Life Technologies and Expression Analysis (LTEA) Assay for CYP4A11 using HepaRG (AID 2283486)
How it was run: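 HepaRG, 48 h chem exposure, 8 conc (100 uM top, half-log), 0.5% DMSO vehicle; qRT-PCR readout, housekeeping-gene normalized; bidirectional curve fit vs DMSO baseline.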

[14] = read-out: cysteine-aspartic acid protease (CASP8), CASP8 (gene 841); test: LTEA_HepaRG_CASP8: Life Technologies and Expression Analysis (LTEA) Assay for cysteine-aspartic acid protease (CASP8) using HepaRG (AID 2283480)
How it was run: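 HepaRG, 48 h exposure, duplicate wells; 8 conc, half-log from 100 uM, 0.5% DMSO. Serum-free induction medium. CASP8 mRNA by TaqMan qRT-PCR, norm. ACTB/GAPDH/POLR2A; gain/loss fitted vs DMSO.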

Measured: AC50

Apoptosis regulator Bcl-2 (Homo sapiens), sequence (P10415 whole entry, looked up): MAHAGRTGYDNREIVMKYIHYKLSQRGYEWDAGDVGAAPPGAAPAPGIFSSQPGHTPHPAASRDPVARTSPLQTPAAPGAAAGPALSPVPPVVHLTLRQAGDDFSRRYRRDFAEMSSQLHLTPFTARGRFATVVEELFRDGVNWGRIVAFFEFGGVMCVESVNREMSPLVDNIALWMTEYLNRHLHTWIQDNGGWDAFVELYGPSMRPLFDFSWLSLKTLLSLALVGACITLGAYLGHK
Cytochrome P450 2C19 (Homo sapiens), sequence (P33261 whole entry, looked up): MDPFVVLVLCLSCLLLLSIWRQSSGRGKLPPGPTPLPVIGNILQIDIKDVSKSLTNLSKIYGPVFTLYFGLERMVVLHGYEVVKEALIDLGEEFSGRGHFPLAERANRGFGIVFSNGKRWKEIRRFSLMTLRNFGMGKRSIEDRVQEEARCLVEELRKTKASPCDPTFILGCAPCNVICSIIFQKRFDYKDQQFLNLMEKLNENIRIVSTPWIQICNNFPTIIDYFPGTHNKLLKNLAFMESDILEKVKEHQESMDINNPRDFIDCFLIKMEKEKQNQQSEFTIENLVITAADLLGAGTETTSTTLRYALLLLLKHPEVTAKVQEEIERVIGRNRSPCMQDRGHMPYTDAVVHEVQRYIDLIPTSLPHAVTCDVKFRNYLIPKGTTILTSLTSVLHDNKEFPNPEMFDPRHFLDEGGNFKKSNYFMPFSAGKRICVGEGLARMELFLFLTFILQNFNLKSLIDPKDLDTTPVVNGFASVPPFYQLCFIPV
Caspase-3 (Homo sapiens), sequence (P42574 whole entry, looked up): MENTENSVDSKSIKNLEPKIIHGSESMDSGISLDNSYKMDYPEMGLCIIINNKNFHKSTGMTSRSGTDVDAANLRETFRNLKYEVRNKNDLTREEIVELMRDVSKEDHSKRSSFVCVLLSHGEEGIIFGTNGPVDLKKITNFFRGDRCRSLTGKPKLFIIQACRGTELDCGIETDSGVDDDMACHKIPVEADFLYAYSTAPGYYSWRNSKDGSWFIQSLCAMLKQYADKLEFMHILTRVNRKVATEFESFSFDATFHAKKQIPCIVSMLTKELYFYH

CC1=C2C[C@H]3[C@@H](CC=C4C[C@@H](O)CC[C@@]43C)[C@@H]2CC[C@]12O[C@@H]1C[C@H](C)CN[C@H]1[C@H]2C
inactive: [1] | [2] | [3] | [4] | [5] | [6] | BCL2L11 (gene 10018) | [7] | [8] | [9] | Caspase-3 (Homo sapiens) | [10] | [11] | [12] | [13] | CYP2C8 (gene 1558) | CYP2C9 (gene 1559) | CYP2E1 (gene 1571) | CYP4A11 (gene 1579)

C=CC(N)=O
inactive: [1] | [2] | [3] | [4] | [5] | [6] | BCL2L11 (gene 10018) | [7] | [8] | [9] | Caspase-3 (Homo sapiens) | [10] | [11] | [14] | [12] | CYP2C8 (gene 1558) | CYP2C9 (gene 1559) | CYP2E1 (gene 1571) | CYP4A11 (gene 1579)

CCCCCCOC(=O)c1ccccc1C(=O)OCCCCCC
active: [11] 50 µM | CYP4A11 (gene 1579) 74.7 µM
inactive: [1] | [2] | [3] | [4] | [5] | [6] | BCL2L11 (gene 10018) | [7] | [8] | [9] | Caspase-3 (Homo sapiens) | [10] | [12] | [13] | CYP2C8 (gene 1558) | CYP2C9 (gene 1559) | CYP2E1 (gene 1571)

CCSC(=O)N(CC)C1CCCCC1
inactive: [1] | [2] | [3] | [4] | [5] | [6] | BCL2L11 (gene 10018) | [7] | [8] | [9] | Caspase-3 (Homo sapiens) | [10] | [11] | [14] | [13] | CYP2C9 (gene 1559) | CYP2E1 (gene 1571) | CYP4A11 (gene 1579)
active: [12] 32.9 µM

Oc1c(Cl)c(Cl)c(Cl)c(Cl)c1Cl
active: [1] 3.29 µM | [2] 5.48 µM | [5] 6.68 µM | [6] 3.19 µM | BCL2L11 (gene 10018) 6.24 µM | [7] 3.95 µM | [9] 4.97 µM | Caspase-3 (Homo sapiens) 6.5 µM | [11] 3.83 µM | [12] 3.43 µM | [13] 4.27 µM | CYP2C8 (gene 1558) 4.44 µM | CYP2C9 (gene 1559) 3.08 µM | CYP2E1 (gene 1571) 1.94 µM | CYP4A11 (gene 1579) 4.37 µM
inactive: [3] | [4] | [8] | [10]
